# Experiments:
# Assay in all cases: DAPPL (digital affinity profiling via proximity ligation, sequencing); 10 mM Tris-HCl pH 7.5, 50 mM NaCl, 1 mM DTT, 4% glycerol, room temperature, 30 min; GST-TFs on glutathione beads, 16-mer random dsDNA library, 0.1% formaldehyde crosslink after washing; high values mean tight binding
# [1] = target: T1, FLI1 (Homo sapiens, UniProt Q01543 1-452); conditions: protein: recombinant; tags: N-terminal GST; dsDNA, one strand shown
# T1 sequence: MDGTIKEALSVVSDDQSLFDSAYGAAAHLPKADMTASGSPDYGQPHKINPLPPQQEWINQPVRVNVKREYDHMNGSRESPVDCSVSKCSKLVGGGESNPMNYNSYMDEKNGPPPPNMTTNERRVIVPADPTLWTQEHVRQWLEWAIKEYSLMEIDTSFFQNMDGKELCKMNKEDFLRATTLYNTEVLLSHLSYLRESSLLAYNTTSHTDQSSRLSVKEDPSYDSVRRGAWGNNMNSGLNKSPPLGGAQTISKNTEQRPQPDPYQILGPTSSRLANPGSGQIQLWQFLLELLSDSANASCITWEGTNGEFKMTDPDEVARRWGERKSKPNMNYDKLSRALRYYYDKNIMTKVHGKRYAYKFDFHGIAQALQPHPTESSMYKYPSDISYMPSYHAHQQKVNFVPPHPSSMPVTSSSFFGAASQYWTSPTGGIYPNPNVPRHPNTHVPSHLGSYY
# Outline: (§1)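 Pools of DNA-barcoded human transcription factors, expressed in yeast as GST fusions on glutathione beads and combined with a tag-only sample, were incubated with 200 nmole of a 16-mer random double-stranded DNA library. Incubation took 30 min at room temperature in Tris/NaCl/DTT/glycerol buffer and was followed by washing, 0.1% formaldehyde crosslinking, proximity ligation (BsaI/T4 ligase, 1 h, 37 °C), PCR amplification and sequencing on an Illumina NextSeq500. Binding signal is the ratio of a hexamer's read frequency for a factor to its frequency for the tag-only sample.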
# [2] = target: T2, ELK1 (Homo sapiens, UniProt P19419 1-428); conditions: protein: recombinant; tags: N-terminal GST; dsDNA, one strand shown
# T2 sequence: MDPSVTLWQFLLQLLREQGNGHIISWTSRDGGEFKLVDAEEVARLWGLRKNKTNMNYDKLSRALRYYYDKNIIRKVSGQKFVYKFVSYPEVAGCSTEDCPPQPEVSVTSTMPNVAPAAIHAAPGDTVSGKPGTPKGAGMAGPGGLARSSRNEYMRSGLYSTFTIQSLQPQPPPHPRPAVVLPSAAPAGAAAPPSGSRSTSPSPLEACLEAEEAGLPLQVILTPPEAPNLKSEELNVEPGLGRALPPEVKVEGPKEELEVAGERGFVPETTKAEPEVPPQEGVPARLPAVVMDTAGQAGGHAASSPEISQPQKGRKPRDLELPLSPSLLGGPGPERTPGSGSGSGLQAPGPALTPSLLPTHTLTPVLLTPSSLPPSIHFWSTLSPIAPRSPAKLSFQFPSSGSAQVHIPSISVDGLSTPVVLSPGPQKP
# Outline: as §1
# [3] = target: T3, GABPA (Homo sapiens, UniProt Q06546 1-454); conditions: protein: recombinant; tags: N-terminal GST; dsDNA, one strand shown
# T3 sequence: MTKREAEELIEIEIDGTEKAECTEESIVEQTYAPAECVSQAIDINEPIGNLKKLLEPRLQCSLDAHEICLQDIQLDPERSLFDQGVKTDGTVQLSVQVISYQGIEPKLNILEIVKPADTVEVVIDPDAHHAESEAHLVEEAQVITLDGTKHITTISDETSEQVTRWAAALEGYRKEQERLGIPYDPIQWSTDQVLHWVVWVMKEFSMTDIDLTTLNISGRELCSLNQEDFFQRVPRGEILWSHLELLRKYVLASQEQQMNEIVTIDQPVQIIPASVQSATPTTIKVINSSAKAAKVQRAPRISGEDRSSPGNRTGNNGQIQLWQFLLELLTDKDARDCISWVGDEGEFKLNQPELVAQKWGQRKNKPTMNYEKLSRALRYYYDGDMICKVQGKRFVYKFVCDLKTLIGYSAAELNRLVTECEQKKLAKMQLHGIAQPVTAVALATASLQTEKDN
# Outline: as §1
# [4] = target: T4, ERG (Homo sapiens, UniProt P11308 1-479); conditions: protein: recombinant; tags: N-terminal GST; dsDNA, one strand shown
# T4 sequence: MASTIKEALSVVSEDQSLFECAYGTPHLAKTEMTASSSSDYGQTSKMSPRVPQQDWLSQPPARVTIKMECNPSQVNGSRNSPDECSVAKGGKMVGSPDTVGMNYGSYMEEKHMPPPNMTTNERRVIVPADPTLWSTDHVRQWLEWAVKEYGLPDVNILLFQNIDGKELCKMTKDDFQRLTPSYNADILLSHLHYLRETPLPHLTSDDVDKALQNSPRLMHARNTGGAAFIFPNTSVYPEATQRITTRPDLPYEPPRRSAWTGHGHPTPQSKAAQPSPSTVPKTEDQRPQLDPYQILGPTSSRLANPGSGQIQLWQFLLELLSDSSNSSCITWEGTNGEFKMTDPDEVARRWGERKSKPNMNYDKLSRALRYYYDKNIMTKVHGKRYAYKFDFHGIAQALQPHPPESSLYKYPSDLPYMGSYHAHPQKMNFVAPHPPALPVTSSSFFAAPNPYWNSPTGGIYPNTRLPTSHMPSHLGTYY
# Outline: as §1
# [5] = target: ELF1 (Homo sapiens, UniProt P32519 1-619); conditions: protein: recombinant; tags: N-terminal GST; dsDNA, one strand shown
# Outline: as §1
# [6] = target: T5, EHF (Homo sapiens, UniProt Q9NZC4 1-300); conditions: protein: recombinant; tags: N-terminal GST; dsDNA, one strand shown
# T5 sequence: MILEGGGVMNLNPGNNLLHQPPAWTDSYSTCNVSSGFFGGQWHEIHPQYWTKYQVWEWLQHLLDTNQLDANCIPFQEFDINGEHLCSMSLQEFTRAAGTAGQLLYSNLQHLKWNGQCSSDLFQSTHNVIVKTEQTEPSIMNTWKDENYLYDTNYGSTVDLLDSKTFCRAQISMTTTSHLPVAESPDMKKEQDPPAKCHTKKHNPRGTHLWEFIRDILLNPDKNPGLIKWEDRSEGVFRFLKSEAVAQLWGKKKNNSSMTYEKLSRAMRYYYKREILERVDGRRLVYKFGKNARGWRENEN
# Outline: as §1
# [7] = target: SPI1 (Homo sapiens, UniProt P17947 1-270); conditions: protein: recombinant; tags: N-terminal GST; dsDNA, one strand shown
# Outline: as §1
# [8] = target: SPIB (Homo sapiens, UniProt Q01892 1-262); conditions: protein: recombinant; tags: N-terminal GST; dsDNA, one strand shown
# Outline: as §1
# [9] = target: T6, ELK3 (Homo sapiens, UniProt P41970 1-407); conditions: protein: recombinant; tags: N-terminal GST; dsDNA, one strand shown
# T6 sequence: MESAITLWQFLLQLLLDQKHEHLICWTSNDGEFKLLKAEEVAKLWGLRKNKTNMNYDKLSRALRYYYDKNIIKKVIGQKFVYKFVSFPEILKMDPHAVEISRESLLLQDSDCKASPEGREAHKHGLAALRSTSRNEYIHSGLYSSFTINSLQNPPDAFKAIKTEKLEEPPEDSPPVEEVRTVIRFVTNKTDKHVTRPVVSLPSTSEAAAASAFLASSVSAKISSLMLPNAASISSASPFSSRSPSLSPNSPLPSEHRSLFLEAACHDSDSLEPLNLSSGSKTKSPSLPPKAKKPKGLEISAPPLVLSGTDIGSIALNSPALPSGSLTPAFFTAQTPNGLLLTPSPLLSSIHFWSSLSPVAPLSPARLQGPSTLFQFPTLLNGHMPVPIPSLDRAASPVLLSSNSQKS
# Outline: as §1
# [10] = target: T7, FEV (Homo sapiens, UniProt Q99581 1-238); conditions: protein: recombinant; tags: N-terminal GST; dsDNA, one strand shown
# T7 sequence: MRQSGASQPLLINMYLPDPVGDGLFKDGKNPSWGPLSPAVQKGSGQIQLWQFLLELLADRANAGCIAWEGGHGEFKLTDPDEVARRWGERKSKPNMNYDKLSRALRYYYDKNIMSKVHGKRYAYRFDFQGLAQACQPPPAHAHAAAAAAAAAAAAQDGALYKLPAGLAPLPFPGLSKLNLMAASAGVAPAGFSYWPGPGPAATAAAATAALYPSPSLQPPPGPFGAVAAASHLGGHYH
# Outline: as §1
# [11] = target: ETV5 (Homo sapiens, UniProt P41161 1-510); conditions: protein: recombinant; tags: N-terminal GST; dsDNA, one strand shown
# Outline: as §1
# [12] = target: HSF1 (Homo sapiens, UniProt Q00613 1-529); conditions: protein: recombinant; tags: N-terminal GST; chain copies: 3; dsDNA, one strand shown
# Outline: as §1
# [13] = target: T8, SPIC (Homo sapiens, UniProt Q8N5J4 1-248); conditions: protein: recombinant; tags: N-terminal GST; dsDNA, one strand shown
# T8 sequence: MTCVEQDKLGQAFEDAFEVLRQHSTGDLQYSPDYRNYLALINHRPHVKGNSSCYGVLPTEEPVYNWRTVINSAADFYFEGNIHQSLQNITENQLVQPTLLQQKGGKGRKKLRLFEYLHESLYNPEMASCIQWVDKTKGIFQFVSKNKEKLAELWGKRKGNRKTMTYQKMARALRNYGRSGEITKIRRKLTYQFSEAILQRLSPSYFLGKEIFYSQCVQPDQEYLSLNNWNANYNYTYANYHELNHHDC
# Outline: as §1
# [14] = target: ELF4 (Homo sapiens, UniProt Q99607 1-663); conditions: protein: recombinant; tags: N-terminal GST; dsDNA, one strand shown
# Outline: as §1
# [15] = target: T9, ELK4 (Homo sapiens, UniProt P28324-2 1-405); conditions: protein: recombinant; tags: N-terminal GST; dsDNA, one strand shown
# T9 sequence: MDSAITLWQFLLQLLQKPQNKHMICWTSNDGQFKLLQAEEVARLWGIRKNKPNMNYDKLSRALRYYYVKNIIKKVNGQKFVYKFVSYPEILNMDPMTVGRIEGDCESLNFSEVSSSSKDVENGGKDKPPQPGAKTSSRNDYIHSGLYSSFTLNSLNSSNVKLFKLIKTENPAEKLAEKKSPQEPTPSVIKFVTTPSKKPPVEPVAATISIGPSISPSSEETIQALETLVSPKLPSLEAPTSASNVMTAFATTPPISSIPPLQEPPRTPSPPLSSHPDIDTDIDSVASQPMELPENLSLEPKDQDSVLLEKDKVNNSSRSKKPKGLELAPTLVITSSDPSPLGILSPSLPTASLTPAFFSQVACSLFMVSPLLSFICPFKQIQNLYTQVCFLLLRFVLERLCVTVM
# Outline: as §1
# [16] = target: T10, ETV2 (Homo sapiens, UniProt O00321 1-342); conditions: protein: recombinant; tags: N-terminal GST; dsDNA, one strand shown
# T10 sequence: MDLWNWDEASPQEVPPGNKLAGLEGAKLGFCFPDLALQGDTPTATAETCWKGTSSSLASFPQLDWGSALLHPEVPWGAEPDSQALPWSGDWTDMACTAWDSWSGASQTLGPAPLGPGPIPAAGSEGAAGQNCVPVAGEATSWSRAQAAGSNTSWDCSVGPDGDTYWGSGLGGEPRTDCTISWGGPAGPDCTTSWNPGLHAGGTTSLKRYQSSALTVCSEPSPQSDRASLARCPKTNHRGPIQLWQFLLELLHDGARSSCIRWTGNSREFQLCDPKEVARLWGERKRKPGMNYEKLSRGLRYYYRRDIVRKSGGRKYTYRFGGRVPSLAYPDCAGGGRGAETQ
# Outline: as §1
# [17] = target: T11, ELF3 (Homo sapiens, UniProt P78545 1-371); conditions: protein: recombinant; tags: N-terminal GST; dsDNA, one strand shown
# T11 sequence: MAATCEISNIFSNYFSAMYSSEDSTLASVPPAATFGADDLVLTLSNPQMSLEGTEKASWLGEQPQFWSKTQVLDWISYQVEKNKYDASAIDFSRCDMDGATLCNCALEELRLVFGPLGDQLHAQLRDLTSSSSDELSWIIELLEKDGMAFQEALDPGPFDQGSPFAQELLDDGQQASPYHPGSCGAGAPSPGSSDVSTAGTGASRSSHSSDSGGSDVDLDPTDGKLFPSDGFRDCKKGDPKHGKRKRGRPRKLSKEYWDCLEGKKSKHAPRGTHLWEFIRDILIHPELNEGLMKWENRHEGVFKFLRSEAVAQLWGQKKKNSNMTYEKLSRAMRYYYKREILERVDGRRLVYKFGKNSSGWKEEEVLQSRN
# Outline: as §1
# [18] = target: CRX (Homo sapiens, UniProt O43186 1-299); conditions: protein: recombinant; tags: N-terminal GST; dsDNA, one strand shown
# Outline: as §1
# [19] = target: ETV1 (Homo sapiens, UniProt P50549 1-477); conditions: protein: recombinant; tags: N-terminal GST; dsDNA, one strand shown
# Outline: as §1
# ETV1, sequence (P50549 whole entry): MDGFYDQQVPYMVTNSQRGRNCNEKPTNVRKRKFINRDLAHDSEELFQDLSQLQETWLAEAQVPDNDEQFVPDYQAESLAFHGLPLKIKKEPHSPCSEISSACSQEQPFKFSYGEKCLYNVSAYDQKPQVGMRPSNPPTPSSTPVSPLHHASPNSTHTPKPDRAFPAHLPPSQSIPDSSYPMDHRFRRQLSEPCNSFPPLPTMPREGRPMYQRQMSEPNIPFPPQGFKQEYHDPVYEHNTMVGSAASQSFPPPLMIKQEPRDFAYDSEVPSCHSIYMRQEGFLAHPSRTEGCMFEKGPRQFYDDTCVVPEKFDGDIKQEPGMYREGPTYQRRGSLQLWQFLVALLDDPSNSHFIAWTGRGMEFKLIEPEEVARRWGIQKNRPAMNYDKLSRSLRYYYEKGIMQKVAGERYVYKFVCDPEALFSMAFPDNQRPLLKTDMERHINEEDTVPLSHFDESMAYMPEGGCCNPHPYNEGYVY
# CRX, sequence (O43186 whole entry): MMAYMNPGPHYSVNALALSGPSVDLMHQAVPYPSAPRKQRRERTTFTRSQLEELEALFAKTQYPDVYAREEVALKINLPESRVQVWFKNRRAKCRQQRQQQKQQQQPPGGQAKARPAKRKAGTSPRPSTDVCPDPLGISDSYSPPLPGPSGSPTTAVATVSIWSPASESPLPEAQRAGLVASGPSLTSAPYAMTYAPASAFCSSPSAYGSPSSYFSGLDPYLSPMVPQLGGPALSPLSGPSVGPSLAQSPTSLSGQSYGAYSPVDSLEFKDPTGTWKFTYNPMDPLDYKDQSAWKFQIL
# SPIB, sequence (Q01892 whole entry): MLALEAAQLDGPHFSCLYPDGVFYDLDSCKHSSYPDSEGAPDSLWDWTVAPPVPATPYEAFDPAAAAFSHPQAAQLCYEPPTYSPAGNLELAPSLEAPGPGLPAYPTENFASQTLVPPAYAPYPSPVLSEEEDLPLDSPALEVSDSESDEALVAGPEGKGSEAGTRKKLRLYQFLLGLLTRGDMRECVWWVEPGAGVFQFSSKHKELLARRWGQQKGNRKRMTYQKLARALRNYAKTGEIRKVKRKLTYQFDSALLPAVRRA
# ETV5, sequence (P41161 whole entry): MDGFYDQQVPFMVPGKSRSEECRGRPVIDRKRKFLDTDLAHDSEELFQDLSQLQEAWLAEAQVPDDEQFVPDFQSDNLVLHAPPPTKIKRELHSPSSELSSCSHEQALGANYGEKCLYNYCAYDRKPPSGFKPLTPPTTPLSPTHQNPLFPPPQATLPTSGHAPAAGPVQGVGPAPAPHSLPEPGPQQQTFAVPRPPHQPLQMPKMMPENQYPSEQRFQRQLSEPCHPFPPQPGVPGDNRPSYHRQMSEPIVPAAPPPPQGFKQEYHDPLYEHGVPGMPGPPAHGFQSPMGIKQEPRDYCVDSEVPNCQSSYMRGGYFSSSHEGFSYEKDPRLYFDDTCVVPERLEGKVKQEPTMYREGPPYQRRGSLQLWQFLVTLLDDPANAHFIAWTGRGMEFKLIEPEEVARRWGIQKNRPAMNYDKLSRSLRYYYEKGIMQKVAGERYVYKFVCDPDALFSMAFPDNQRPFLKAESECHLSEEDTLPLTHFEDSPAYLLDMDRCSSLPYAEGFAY
# HSF1, sequence (Q00613 whole entry): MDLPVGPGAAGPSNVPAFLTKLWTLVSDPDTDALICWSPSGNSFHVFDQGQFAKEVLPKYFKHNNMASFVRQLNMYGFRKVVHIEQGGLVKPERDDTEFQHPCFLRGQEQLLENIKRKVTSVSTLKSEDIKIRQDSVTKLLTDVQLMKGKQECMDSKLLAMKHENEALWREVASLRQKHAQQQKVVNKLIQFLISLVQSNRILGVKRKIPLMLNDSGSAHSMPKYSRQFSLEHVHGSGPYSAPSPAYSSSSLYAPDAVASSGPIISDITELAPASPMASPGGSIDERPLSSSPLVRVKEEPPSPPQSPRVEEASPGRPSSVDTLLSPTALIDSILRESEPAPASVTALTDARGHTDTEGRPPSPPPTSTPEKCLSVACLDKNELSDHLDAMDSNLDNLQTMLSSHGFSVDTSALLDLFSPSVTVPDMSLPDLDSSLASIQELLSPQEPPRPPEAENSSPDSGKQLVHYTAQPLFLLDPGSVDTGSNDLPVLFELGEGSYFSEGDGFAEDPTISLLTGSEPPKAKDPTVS
# ELF1, sequence (P32519 whole entry): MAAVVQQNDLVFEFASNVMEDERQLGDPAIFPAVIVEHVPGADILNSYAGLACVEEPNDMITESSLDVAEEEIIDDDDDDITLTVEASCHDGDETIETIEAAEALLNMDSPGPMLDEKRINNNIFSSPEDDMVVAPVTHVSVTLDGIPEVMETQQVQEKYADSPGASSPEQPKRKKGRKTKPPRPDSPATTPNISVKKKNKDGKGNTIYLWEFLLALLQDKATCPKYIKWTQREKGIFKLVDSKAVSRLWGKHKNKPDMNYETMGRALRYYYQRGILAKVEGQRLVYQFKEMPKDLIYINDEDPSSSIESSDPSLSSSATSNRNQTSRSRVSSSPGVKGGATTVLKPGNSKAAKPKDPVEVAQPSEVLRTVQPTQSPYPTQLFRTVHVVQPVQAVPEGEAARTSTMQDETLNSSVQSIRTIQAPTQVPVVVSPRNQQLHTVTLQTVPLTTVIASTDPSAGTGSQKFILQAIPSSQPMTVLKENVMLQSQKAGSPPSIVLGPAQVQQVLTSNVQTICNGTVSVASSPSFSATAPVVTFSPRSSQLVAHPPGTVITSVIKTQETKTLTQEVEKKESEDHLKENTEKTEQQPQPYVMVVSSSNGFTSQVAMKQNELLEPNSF
# ELF4, sequence (Q99607 whole entry): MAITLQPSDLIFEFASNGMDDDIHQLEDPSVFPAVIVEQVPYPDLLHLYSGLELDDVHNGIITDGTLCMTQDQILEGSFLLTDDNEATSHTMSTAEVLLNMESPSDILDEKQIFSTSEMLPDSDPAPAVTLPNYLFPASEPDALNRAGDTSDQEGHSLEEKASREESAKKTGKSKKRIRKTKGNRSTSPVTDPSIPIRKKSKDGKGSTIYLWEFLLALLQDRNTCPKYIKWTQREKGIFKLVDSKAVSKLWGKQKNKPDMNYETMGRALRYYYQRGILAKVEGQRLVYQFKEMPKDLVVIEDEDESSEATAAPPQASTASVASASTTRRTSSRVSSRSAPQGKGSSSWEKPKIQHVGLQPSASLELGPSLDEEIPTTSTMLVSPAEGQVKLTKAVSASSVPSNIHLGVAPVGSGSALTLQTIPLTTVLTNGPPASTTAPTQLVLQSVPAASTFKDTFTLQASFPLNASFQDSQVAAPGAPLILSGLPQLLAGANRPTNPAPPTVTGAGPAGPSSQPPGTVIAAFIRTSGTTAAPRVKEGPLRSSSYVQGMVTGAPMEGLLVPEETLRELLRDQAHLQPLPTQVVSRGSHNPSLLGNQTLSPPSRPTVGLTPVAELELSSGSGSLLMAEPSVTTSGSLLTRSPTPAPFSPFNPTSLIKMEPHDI
sequence,measurement,setting,value
TGGTCT,binding signal,[1],"1.56 fold enrichment (6-mer frequency, TF over GST control)"
same,binding signal,[2],"1.69 fold enrichment (6-mer frequency, TF over GST control)"
same,binding signal,[3],"1.47 fold enrichment (6-mer frequency, TF over GST control)"
same,binding signal,[4],"1.49 fold enrichment (6-mer frequency, TF over GST control)"
same,binding signal,[5],"1.49 fold enrichment (6-mer frequency, TF over GST control)"
same,binding signal,[6],"1.66 fold enrichment (6-mer frequency, TF over GST control)"
same,binding signal,[7],"1.58 fold enrichment (6-mer frequency, TF over GST control)"
same,binding signal,[8],"1.76 fold enrichment (6-mer frequency, TF over GST control)"
same,binding signal,[9],"1.65 fold enrichment (6-mer frequency, TF over GST control)"
same,binding signal,[10],"1.45 fold enrichment (6-mer frequency, TF over GST control)"
same,binding signal,[11],"1.52 fold enrichment (6-mer frequency, TF over GST control)"
same,binding signal,[12],"1.12 fold enrichment (6-mer frequency, TF over GST control)"
same,binding signal,[13],"1.34 fold enrichment (6-mer frequency, TF over GST control)"
same,binding signal,[14],"1.57 fold enrichment (6-mer frequency, TF over GST control)"
same,binding signal,[15],"1.48 fold enrichment (6-mer frequency, TF over GST control)"
same,binding signal,[16],"1.33 fold enrichment (6-mer frequency, TF over GST control)"
same,binding signal,[17],"1.28 fold enrichment (6-mer frequency, TF over GST control)"
same,binding signal,[18],"1.17 fold enrichment (6-mer frequency, TF over GST control)"
same,binding signal,[19],"1.5 fold enrichment (6-mer frequency, TF over GST control)"

# Source: paper PMC7862700, “An all-to-all approach to the identification of sequence-specific readers for epigenetic DNA modifications on cytosine”
